Source: PubChem BioAssay (National Center for Advancing Translational Sciences (NCATS))
FMDV inh – foot and mouth disease virus antiviral activity; AID 1159524; Potency, µM (titrated, usually from 57.9 µM), without a hit: top-dose activity change, negative = inhibition, most hits filed as inhibitors; FMDV antiviral cell-based qHTS; 410,000 compounds, 1.2% hits; calls by dose curve; tested in HEK293T cells; further: read-out not given here; potency means the concentration at half of the fitted maximal effect; on the % scale 0 is the no-effect control and ±100 the full control effect; nearly all actives have a fitted effect of over 45% in size
HCMV inh – human cytomegalovirus inhibition; HFF cells, HCMV-luciferase reporter, 72 h; active compounds read low; activity change, negative = inhibition, % at 57.5 µM; 410,000 compounds, 4.5% hits; AID 1259415; in the data active means activity change below about -60%; inconclusive means no clear call, values can overlap the other calls; inactive means above about -39%; further: on the % scale 0 is the no-effect control and ±100 the full control effect
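Screen run at 2 compound doses on HFFs infected with reporter HCMV, MOI 1 PFU/cell. Luciferase activity from cell lysates at 72 h post infection gave inhibition relative to buffer-only and Salinomycin wells.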
MARV entry inh – Marburg virus entry inhibition; Marburg virus pseudotyped entry inhibition, cell reporter; Potency, µM (series often up to 37.8 µM), for inactives: top-dose activity change, negative = inhibition, actives largely listed as inhibitors; 300,000 compounds, 1.8% hits; AID 540276; calls by dose curve; tested in HEK293 cells; further: potency means the concentration at half of the fitted maximal effect; on the % scale 0 is the no-effect control and ±100 the full control effect
SARS PLpro yeast – SARS-CoV PLP inhibition in yeast; 330,000 compounds, 0.19% hits; Potency, µM (highest dose often 32.9 µM), inactives show at the highest dose activity, positive = growth rescue, hits mostly activators; S. cerevisiae expressing SARS-CoV PLpro, growth rescue; calls by dose curve; further: potency means the concentration at half of the fitted maximal effect; 0% is about no effect; nearly all actives have a fitted effect of over 55% in size
LASV entry inh – Lassa virus entry inhibition; Lassa virus pseudotype entry inhibition, cell reporter; Potency, µM (highest dose often 37.9 µM), without a hit: at the top dose activity change, negative = inhibition, hits mostly inhibitors; 300,000 compounds, 1.2% hits; AID 540256; calls by dose curve; tested in HEK293 cells; further: potency means the concentration at half of the fitted maximal effect; on the % scale 0 is the no-effect control and ±100 the full control effect; nearly all actives have a fitted effect of over 50% in size
HCV inh – inhibitors of hepatitis C virus infection | Huh7.5.1 HCVcc-Cre infection, luciferase reporter, 44 h | Potency, µM (top dose mostly 41.8 µM), without a hit: at the highest dose activity change, negative = inhibition, usual class: inhibitors | 340,000 compounds, 3.4% hits | AID 651820; active means well fitted inhibition curve with a large enough effect; inconclusive means small, poorly fitted or top-dose-only effect, or another doubt; inactive means no such curve, though single readings can be large or run the other way; further: potency means the concentration at half of the fitted maximal effect; on the % scale 0 is the no-effect control and ±100 the full control effect
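Cells (1,000/well) were plated 4 h before compound, then infected with HCVcc-Cre virus (~0.5 moi). After 44 h further culture, infection was read as luciferase luminescence following a 15 min substrate incubation at room temperature.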
* = called active by the depositor; ? = inconclusive; . = not tested or not shown; [ ] = another dose, or the depositor's remark. Hits are enriched below; roughly 8% of the tested compounds scored in any of these assays.

SMILES	FMDV inh	HCMV inh	MARV entry inh	SARS PLpro yeast	LASV entry inh	HCV inh
CC1CCN(C(=O)CSc2nnc(NC(=O)Nc3ccccc3)s2)CC1	-20%	-33	.	.	17%[46.1 µM]	.
O=C(NCC1Cc2cccc(-c3cnccn3)c2O1)c1ccc(F)c(Cl)c1 (stereo not given)	-6%	.	.	.	.	.
Cc1ccc(C(=O)CC(=O)c2ccc(C)cc2O)cc1	62%	49	?	-2%	3%	?
CC(C)CCn1c(=O)c2sccc2n2c(CCCC(=O)N3CCC(N4CCCCC4)CC3)nnc12	-19%	?	.	1%	.	13µM*
O=c1n(CCCN2CCN(C3CCCC(Cl)C3)CC2)nc2ccccn12 (stereo not given)	.	.	40%	.	.	.
COc1ccc(-c2noc(N3CCC(C(=O)Nc4cccc(C)c4C)CC3)n2)cc1	-6%	49	.	.	22%[46.1 µM]	.
O=C1c2ccccc2C(=O)N1CC1CCCO1 (stereo not given)	1%	.	2%	1%	5%	?
CCN1CCN(c2c(Cl)cccc2NC(=O)c2ccc([N+](=O)[O-])o2)CC1	.	-97*	.	.	.	.
COc1ccc(-c2cc(C(=O)NNC(=O)c3csc(N4CCOCC4)n3)c3ccccc3n2)cc1OC	-17%	-12	?	-2%	-9%	10µM*
COc1ccc(-c2cn3c(n2)sc2cc(C(=O)Nc4cc(Cl)ccc4C)ccc23)cc1	35%	.	.	.	-9%[46.1 µM]	.
Cc1cc(C)c2c(CC(=O)N(Cc3ccccc3)C3CCS(=O)(=O)C3)coc2c1 (stereo not given)	-20%	20	13%[46.1 µM]	.	-13%[46.1 µM]	.
CC(C)CN1C(=O)c2ccc(C(=O)Nc3ccccn3)cc2C1=O	21%	-11	18%	-4%	15%	-1%
Cc1ccc(S(=O)(=O)N2CCCc3cc(NS(=O)(=O)c4cc(F)ccc4F)ccc32)cc1	-30%	-21	.	.	?	.
Cc1ccc(S(=O)(=O)N2CCc3cc(C(=O)Nc4c(F)cccc4F)ccc32)cc1	-7%	-14	8%[46.1 µM]	.	?	.
Cc1cccnc1-c1cccc2c1OC(CNC(=O)Cc1c(C)noc1C)C2 (stereo not given)	-7%	.	.	.	.	.
COc1ccc(NC(=O)CCc2nc(C3=CCN(Cc4cccc(Cl)c4)CC3)no2)cc1OC	32µM*	-18	.	.	-27%[46.1 µM]	.
Cc1nc(N)sc1-c1csc(Nc2ccccn2)n1	-25%	9	?	3%	?	-24%
CCCCC(=O)N[C@H]1CC[C@@]23CCCN2C(=O)CCC[C@H]3[C@H]1Cc1ccccc1	.	-4	.	.	.	.
O=C(c1nn2c(C(F)(F)F)cc(-c3cccs3)nc2c1Br)N1CCCc2ccccc21	21%	-15	17%	-5%	10%	?
N#Cc1nc(Cc2ccccc2)oc1N1CCC(Cc2ccccc2)CC1	-5%	2	-18%	1%	7.1µM*	-30%
Clc1ccc(C[n+]2cc(-c3ccccc3)n3c2CCC3)cc1Cl	0%	-72*	?	7%	?	-21%
Oc1ccc(C[C@H]2CNC(=S)N2CC2CCCN2C[C@H](Cc2ccccc2)N2C[C@H](Cc3ccc(O)cc3)N(CCc3ccccc3)C2=S)cc1 (stereo not given in full)	0%	?	.	.	.	2.2µM*
COc1ccc(NC(=O)Cn2c(=O)n(C(C)C)c(=O)c3oc4ccccc4c32)cc1Cl	-29%	?	.	.	-22%[46.1 µM]	.
Cc1nn(C)c2c1c(-c1ccccc1)cc(=O)n2Cc1ccc(F)cc1	6%	-2	.	.	-10%[46.1 µM]	.
COc1ccc(C(=O)CC(=O)C(=O)Nc2ccc(C)cc2Cl)cc1	-17%	2	?	1%	?	10µM*
SMILES	FMDV inh	HCMV inh	MARV entry inh	SARS PLpro yeast	LASV entry inh	HCV inh
C=C=CCCN1C(=O)NC(c2ccccc2)C(C(=O)OC)=C1C (stereo not given)	.	.	-18%[14.2 µM]	.	.	.
CCN(CC)CCN(Cc1cc2cc3c(cc2[nH]c1=O)OCO3)C(=S)NCC(C)C	?	-22	.	-1%	.	?
CC1CCCCC1NC(=S)Nc1cccc(S(=O)(=O)N(C)C)c1 (stereo not given)	9%	-68*	22%[46.1 µM]	-1%	-3%	3%
CC(=O)c1cccc(S(=O)(=O)N2CCN(c3nc4cc(C)cc(C)c4cc3C#N)CC2)c1	-22%	4	?	4%	-12%	13µM*
CCN(CC)CCN1C(=O)c2ccccc2NC1c1ccc(N(C)C)cc1 (stereo not given)	3.2µM*	24	-6%[46.1 µM]	-17%	-21%	12%
O=C(NCCc1ccc(F)cc1)c1coc(=O)c(Br)c1	35µM*	-78*	.	-1%	.	7%
CCOC(=O)c1ccc(NC(=O)CC2Sc3ccc(C(F)(F)F)cc3NC2=O)cc1 (stereo not given)	-24%	-65*	-15%[46.1 µM]	.	-6%[46.1 µM]	.
O=C(Nc1ccc(F)cc1)c1nc[nH]c1C(=O)Nc1ccc([N+](=O)[O-])cc1	-21%	-61*	?	0%	3%[46.1 µM]	6%
O=C(c1ccc2ccccc2c1)N1CCn2c(nnc2C(=O)N2CCOCC2)C1	.	-1	.	.	.	.
CS(=O)(=O)Nc1ccc(C(=O)Nc2ccc3ccccc3c2)cc1	66%	56	18%	9%	2%	?
CCCN(CCC)C(=O)Cn1c(=O)n(-c2ccc(CC)cc2)c(=O)c2ccc(C(=O)NCCc3ccccc3)cc21	-17%	-7	14%[46.1 µM]	.	-7%[46.1 µM]	.
CCC(C)(C)n1nnnc1CN1CCN(C(c2ccccc2)c2ccccc2)CC1	?	3	-30%	-18%	13µM*	?
OCCNc1c2ccccc2nc2c(F)c(F)c(F)c(F)c12	22µM*	-23	?	-9%	?	?
CCCC(=O)N1CCN(c2ccc(NC(=O)c3ccc([N+](=O)[O-])o3)cc2Cl)CC1	20µM*	-109*	?	-23%	?	?
COc1cccc2cc(C(=O)NCc3ccc(C)cc3)c(=O)oc12	21%	.	-8%[46.1 µM]	-1%	-1%[46.1 µM]	20%
CCCc1c(C(=O)NNc2cc(C(F)(F)F)ccc2Cl)cnn1-c1ccccc1	-12%	-66*	?	-1%	-9%	?
N#C/C(=C\c1ccc(-c2cccc(Cl)c2)o1)C(=O)Nc1cccc(C(F)(F)F)c1	1%	2	.	.	22%[46.1 µM]	.
O=C(Cc1ccc(Cl)cc1)Nc1ccccc1N1CCN(C(=O)c2ccccc2)CC1	35µM*	?	.	-10%	.	?
CCC(NC(=O)CCl)c1ccc(C)cc1 (stereo not given)	?	-78*	?	0%	?	10%
COc1ccc(OC)c(NC(=S)NN2CCOCC2)c1	23%	-102*	2%	7%	4%	20%
COc1ccc(Cl)cc1NC(=O)NC(C)C	-9%	-101*	.	0%	.	?
CCC(SC1=NCCS1)C(=O)Nc1nnc(-c2ccccc2OC)s1 (stereo not given)	-5%	-97*	.	-2%	.	13%
Cc1nnc(N2CCCC(C(=O)NCc3ccc(OC(C)C)cc3)C2)c2nn(-c3ccccc3)c(C)c12 (stereo not given)	-25%	-66*	.	0%	.	?
